This is part of a sample that, as a whole, favours compounds with a hit. Of some 83,000 tested, about 20% had one in any assay.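 Results are percent growth after 48 hours of single-concentration exposure. 100 means growth as in untreated cells, lower positive values show inhibition; negative values down to -100 show cell death.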 A number with no mark means an inactive call. Active and inactive are the calls of the source. How the source made its calls: active means growth percent below 10; inactive means the rest.
Assays:
Experiment in all cases: NCI-60 one-dose screen, 48 h (100 = growth as untreated, 0 = no growth, -100 = all killed)
Conditions in all cases: 10 µM unless noted
MOLT-4 leukemia = tested on: MOLT-4 leukemia
SR leukemia = tested on: SR leukemia
RPMI-8226 leukemia = tested on: RPMI-8226 leukemia
OVCAR-8 ovarian = tested on: OVCAR-8 ovarian
OVCAR-5 ovarian = tested on: OVCAR-5 ovarian
OVCAR-4 ovarian = tested on: OVCAR-4 ovarian
SK-OV-3 ovarian = tested on: SK-OV-3 ovarian
IGROV1 ovarian = tested on: IGROV1 ovarian
OVCAR-3 ovarian = tested on: OVCAR-3 ovarian
HS 578T breast = tested on: HS 578T breast
NCI/ADR-RES ovarian = tested on: NCI/ADR-RES ovarian
BT-549 breast = tested on: BT-549 breast
MDA-MB-435 melanoma = tested on: MDA-MB-435 melanoma
SW-620 colon = tested on: SW-620 colon
MCF7 breast = tested on: MCF7 breast
HCT-116 colon = tested on: HCT-116 colon
KM12 colon = tested on: KM12 colon
HCC-2998 colon = tested on: HCC-2998 colon
T-47D breast = tested on: T-47D breast

Structure (SMILES) | growth (MOLT-4 leukemia) | growth (SR leukemia) | growth (RPMI-8226 leukemia) | growth (OVCAR-8 ovarian) | growth (OVCAR-5 ovarian) | growth (OVCAR-4 ovarian) | growth (SK-OV-3 ovarian) | growth (IGROV1 ovarian) | growth (OVCAR-3 ovarian) | growth (HS 578T breast) | growth (NCI/ADR-RES ovarian) | growth (BT-549 breast) | growth (MDA-MB-435 melanoma) | growth (SW-620 colon) | growth (MCF7 breast) | growth (HCT-116 colon) | growth (KM12 colon) | growth (HCC-2998 colon) | growth (T-47D breast)
COc1cc(-c2ccc(N)c(OC)c2)ccc1N | 173% | 143% | 96.5% | 114% | 94.4% | 104% | 105% | 120% | 104% | 105% | 105% | 95.6% | 107% | 100% | 99.8% | 112% | 101% |  | 
O=C(CBr)OCCOC(=O)CBr | 64.1% | 8.37% (active) | 33.8% | 93.7% | 117% | 38.3% | 133% | -45.8% (active) | 87.5% | 3.4% (active) | 99.9% | 65.4% | 91.6% | 58.1% | 68.5% | 69.2% | 99.5% | 110% | 
CCC(Br)(CC)C(=O)NC(N)=O | 99.2% | 105% | 109% | 113% | 101% | 101% | 114% | 110% | 111% | 106% |  | 108% | 102% | 110% | 94.6% | 93% | 104% | 105% | 101%
CC(Oc1ccc(-c2ccccc2)cc1)C(=O)O (centres undefined) | 104% | 106% | 101% | 103% | 108% | 101% | 105% | 103% | 111% | 110% |  | 106% | 102% | 102% | 103% | 98.5% | 107% |  | 98.4%
Oc1cc(N2CC2)c(O)cc1N1CC1 | 9.13% (active) | 21.6% | 2.53% (active) | 11.2% | 2.7% (active) | 18% | 2.44% (active) | -38.3% (active) | -34.4% (active) | -17.4% (active) | 1.01% (active) | 30% | 0.0051% (active) | 3.72% (active) | -30.3% (active) | 6.02% (active) | -52.7% (active) | -55.2% (active) | 
Cc1cc(N(CCCl)CCCl)ccc1C=Nc1ccc(-c2csc(-c3ccccc3)n2)cc1 | 22.5% | 31.4% | 77.3% | 91.3% | 120% | 89.6% | 71.6% | 93.2% | 89.7% | 107% |  | 67.2% | 95.2% | 83.1% | 48% | 89.8% | 89.5% | 94.2% | 57.8%
CC[C@H](C)[C@H](NC(=O)[C@H]1CCCCN1C)C(=O)N(C)[C@H](C[C@@H](OC(C)=O)c1nc(C(=O)NC23C4C5C2C2C3C4C52C(=O)OC)cs1)C(C)C (some centres undefined) | 8.38% (active) | 2.77% (active) | 29.2% | 16.5% | 55.7% | 50.3% | 34.4% | 21.9% | -7.47% (active) | 34.3% |  | -36% (active) |  | 41.9% | 13.7% | 7.22% (active) | -3.83% (active) | 9.29% (active) | 73.3%
CCC(=O)C(CC(C)[N+](C)(C)C)(c1ccccc1)c1ccccc1 (centres undefined) | 104% | 101% | 109% | 99.8% | 96.8% | 110% | 96.6% | 101% | 70.6% | 107% | 102% | 67.5% | 104% | 104% | 90.7% | 93.6% | 107% |  | 
C=CC[PH+](c1ccccc1)c1ccccc1.C=CC[PH+](c1ccccc1)c1ccccc1.[Pt+2].[S-]c1nc2ccccc2[nH]1.[S-]c1nc2ccccc2[nH]1 | 0.306% (active) | 4.38% (active) | -19.1% (active) | 2.64% (active) | -3.98% (active) | 4.93% (active) | 8.34% (active) | -23.4% (active) | -23.3% (active) | -16.6% (active) | 88.4% | -28.1% (active) |  | 3.79% (active) | 3.99% (active) | -29.7% (active) | -63% (active) |  | 
CC/C(=C(\c1ccc(OCCN2CCOCC2)cc1)c1ccc(OC(=O)Cc2ccccc2)cc1)c1ccc(Cl)cc1 | 96.7% | 95.6% | 98.8% | 107% | 104% | 120% | 111% | 106% | 102% | 96.6% |  | 104% |  | 99.9% | 75.8% | 97.3% | 101% |  | 63.5%
COc1ccc2c(c1)c(-c1nc(-c3c[nH]c4ncccc34)cs1)cn2CCCCN1CCOCC1 | -21% (active) | -17.5% (active) | -5.6% (active) | 55.6% | 58.3% | 50.8% | 78.2% | 36.1% | 58.3% | 44.8% | 63.3% | 84.2% | -59% (active) | -63% (active) | 18.1% | 32.5% | 16.4% | 26.7% | 
N#CCN(CC#N)[N+](=O)[O-] | 114% | 100% | 97.2% | 109% | 103% | 111% | 104% | 121% | 108% | 89.5% | 110% |  | 108% | 101% | 93.3% | 96.8% | 112% | 115% | 92.2%
O=C(O)C(Br)CBr (centres undefined) | 87.7% | 99% | 103% | 92.9% | 117% | 97.1% | 101% | 104% | 106% |  | 101% | 100% | 103% | 105% | 87.9% | 94.8% | 104% |  | 89.6%
CO[C@H]1[C@H](O[C@@H]2C[C@@H]3C/C=C/C(=O)O[C@@H](CO)C[C@H](O)[C@@H]4C[C@H](C)[C@H](C/C=C\C=C\[C@H](C)C[C@H](C2)O3)O4)O[C@@H](C)[C@H](O)[C@H]1O | 43.8% | 85.2% | 28.1% | 42.6% | 71.2% | 30.1% | 54% | 71% | 60.2% |  | 55.8% | 53.9% | 64.3% | 76.6% | 29.1% | 57% | 68.1% | 53.6% | 20.8%
C[C@]12C[C@H](c3ccoc3)OC(=O)[C@H]1CC[C@@]1(C)[C@@H]2[C@H]2C=C[C@]1(O)C(=O)O2 | 96% | 100% | 95.4% | 95.3% | 104% | 93.7% | 95.7% | 96% | 102% |  | 106% | 86.5% | 98.1% | 109% | 92.7% | 76.6% | 104% | 103% | 103%
CC1=C(C)C(=O)O[C@@H]([C@](C)(O)[C@]2(O)CC[C@@]3(O)[C@@H]4C[C@H]5O[C@]56CC=CC(=O)[C@]6(C)[C@H]4CC[C@]23C)C1 | -12.7% (active) | -23.5% (active) | -19.2% (active) | -7.94% (active) | 21.7% | 7.99% (active) | -19% (active) | -36.7% (active) | -59.6% (active) |  | 42.6% | -24.4% (active) | 3.13% (active) | -37% (active) | -16.3% (active) | -4.21% (active) | -24.2% (active) | -69.8% (active) | 0.829% (active)
CC[C@H](C)[C@H](NC(=O)[C@H]1CCCCN1C)C(=O)N(C)[C@H](C[C@@H](OC(C)=O)c1cccc(C(=O)N[C@@H](Cc2ccccc2)C[C@H](C)C(=O)OC)n1)C(C)C | 13.6% | 12.2% | 20% | 12% | 39% | 48.8% | 13.8% | 29% | -18.1% (active) |  | 13.4% | -22.5% (active) | -29.2% (active) |  | 12.7% | -5.08% (active) | 4.26% (active) | 15.4% | 63.6%
S=P(SP(=S)(c1ccccc1)c1ccccc1)(c1ccccc1)c1ccccc1 | 98.3% | 93.7% | 87.7% | 104% | 95.2% | 111% | 106% | 119% | 104% |  | 104% | 109% | 97.5% |  | 112% | 109% | 105% | 104% | 
Nc1ccc(S(=O)(=O)F)cc1 | 93.3% | 84.7% | 98.9% | 107% | 102% | 130% | 105% | 105% | 111% |  | 107% | 104% | 102% |  | 106% | 100% | 100% | 103% | 96.4%
C=CC[PH+](c1ccccc1)c1ccccc1.C=CC[PH+](c1ccccc1)c1ccccc1.[Pt+2].[S-]c1ncccn1.[S-]c1ncccn1 | 7.91% (active) | 13.5% | 0.618% (active) | 1.96% (active) | 14.3% | 17.6% | 96.3% | 16.3% | -24.5% (active) |  | 39.6% | 64% | -48.1% (active) | -4.87% (active) | 17.2% | -43.8% (active) | 76.7% | 97.5% | 2% (active)
Cc1nc2ccccc2c(=O)n1-c1ccccc1F | 96.9% | 108% | 102% | 93.2% | 102% | 99.3% | 97.4% | 111% | 107% |  | 112% | 105% |  | 105% | 93.9% | 98.7% | 105% | 108% | 79.1%

Source: PubChem BioAssay (NCI)
